Several values for one entry are separate records, joined by “and”; a condition that tells them apart may be missing. Equal entries are not always repeated. About 18,000 (5.8%) of roughly 310,000 compounds were called active. Where a call stands in place of a potency, no number is given. Another 22% or so got no clear call; they are omitted. Calls come from the whole dose curve; as a rule, active = well fitted inhibition curve with a large enough effect; inconclusive = small, poorly fitted or top-dose-only effect, or another doubt; inactive = no such curve, though single readings can be large or run the other way. Many of the other results were omitted from the sample, so actives are more common in it than they were. The source holds several records for some structures; these can differ, active in one and inactive in another.
Test: Primary qHTS for delayed death inhibitors of the malarial parasite plastid, 48 hour incubation
Conditions: P. falciparum luciferase growth in erythrocytes; series mostly up to 28.7 µM
In short: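 Firefly luciferase activity from engineered P. falciparum reports growth; inhibitors lower the luminescent signal. Cultures contained 2% hematocrit erythrocytes at 0.1% final parasitemia.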
Potency is the fitted concentration of half-maximal effect.

Structure (SMILES)	Potency
COc1ccc(C(=O)NC2CC(C)(C)NC(C)(C)C2)cc1OC	inactive
CC(=O)N1CC(=O)N(CC(=O)Nc2ccc(Br)cc2)C1=S	inactive
N=c1c2c(-c3ccccc3)c(-c3ccccc3)n(Cc3ccccc3)c2ncn1CCCO	2.33 µM (active)
COc1ccc(C)cc1NC(=S)N1CCOCC1	inactive
O=C(O)CC(c1ccccc1F)N1Cc2ccccc2C1=O (stereo unspecified)	inactive
Cn1c(=O)c2c(ncn2CCc2ccccc2)n(C)c1=O	inactive
COCc1cc(C)n(CC(=O)NCC2CCCO2)c(=O)c1C#N (stereo unspecified)	inactive
Cc1cc(NC(=O)CCC(=O)N(CC(=O)NC2CCCC2)c2ccc(F)cc2)no1	inactive
Cc1nn(-c2ccccc2)c(C)c1/C=N/NC(=O)CSc1nc2ccccc2c(=O)n1-c1ccccc1	inactive
Cc1ccc(S(=O)(=O)N(CC(O)CN2CCCCC2)c2cccc([N+](=O)[O-])c2)cc1 (stereo unspecified)	inactive
O=C(Nc1ccc(NC(=O)c2ccc3c(c2)OCO3)cc1)c1cccc(Cl)c1	inactive
COc1ccc(OC)c(S(=O)(=O)n2c([N+](=O)[O-])cnc2C)c1	inactive
COc1ccc2[nH]c(C)c(CCN(Cc3cccs3)C(=S)Nc3ccccc3OC)c2c1	11.7 µM (active)
N[C@@H](Cc1ccccc1)C(=O)N1CCOCC1	inactive
COc1cccc(/C=N/Nc2ncc(C(F)(F)F)cc2Cl)c1O	1.04 µM (active)
COc1ccc(-c2nnc(NC(=O)CS(=O)(=O)c3ccc(Cl)cc3)o2)c(OC)c1	inactive
C=CCn1c(C)cc(C(=O)CN2C(=O)c3ccccc3C2=O)c1C	inactive
Cc1cc(C)n(CC(O)COc2ccc(C(C)(C)C)cc2)n1 (stereo unspecified)	inactive
Cc1ccc(O)c(NC(=S)NC(=O)COc2ccc(Br)cc2)c1	inactive
Cc1ccc(CN(CC(=O)NCC2CCCO2)S(=O)(=O)c2ccc(C)cc2)cc1 (stereo unspecified)	inactive
CCC(=O)Nc1ccc(-c2ccc(N3CCCCC3)nn2)cc1	inactive
COc1cc(/C=C2\CCCc3c2nc2ccccc2c3C(=O)O)cc(Cl)c1O	inactive
COc1ccccc1CN1CCN(C(=O)Cc2ccccc2)CC1	inactive
CC(C)NC(=S)NN=C1CCCCCCCCCCC1	11.7 µM (active)
Cc1cc(Nc2ccc(N3CCOCC3)cc2)c2cccc(C)c2n1	4.15 µM (active)
CCn1c(=S)sc2c(=O)n(CC(=O)Nc3ccc(OC)cc3)c(C)nc21	inactive

Structure (SMILES)	Potency
O=C(CSc1ncccn1)N1CCCC1	inactive
O=C(CNC(=O)c1ccc(Br)o1)NCC1CCCO1 (stereo unspecified)	inactive
O=C(NCCCN1CCCC1=O)c1cccc(S(=O)(=O)NCc2ccccc2)c1	inactive
CN1CCN(C(=O)C(=O)c2cn(CC(=O)N3CCCC3)c3ccccc23)CC1	inactive
O=C(Cn1nnc(-c2ccccc2)n1)NC(=O)NC1CCCC1	inactive
CN1CCC[C@@H]1CCO[C@](C)(c1ccccc1)c1ccc(Cl)cc1	12 µM (active)
CCOC(=O)N1CCN(C(=O)c2cn(C)c3ccc(S(=O)(=O)N(CC)CC)cc3c2=O)CC1	inactive
CC(=O)Oc1ccccc1C1=NN(C(C)=O)C(c2ccccc2)C1 (stereo unspecified)	inactive
COc1cccc(C(=O)N2CCC(n3nccc3NC(=O)C3CCOC3)CC2)c1 (stereo unspecified)	inactive
OC(c1ccc(Cl)cc1)C(CN1CCOCC1)c1ccccc1 (stereo unspecified)	2.33 µM (active)
O=C(/C=C(O)/C=C/c1ccc(O)cc1)/C=C/c1ccc(O)cc1	inactive
CSCC[C@H](NC(=O)N1CCn2c1nc1ccccc12)C(=O)NC1CCCCC1	inactive
O=C(NNc1c2ccccc2nc2ccccc12)c1cc2ccccc2cc1O	11.7 µM (active)
Cc1ccc(Cn2nnc3c(=O)n(CC(=O)N4CCCCC4)cnc32)cc1	inactive
COc1ccc(CNc2cc(C)cc(C)c2)cc1OC	inactive
COC(=O)c1ccc([C@@H](O)[C@H](C)C(=O)CC(=O)OC(C)(C)C)cc1	inactive
Cc1ccc(S(=O)(=O)N2CCN(C(=O)COC(=O)c3c(C)noc3C)CC2)c(C)c1	inactive
C=CCOc1ccc(C(=O)Nc2ccccc2C(=O)N2CCCC2)cc1	inactive
CCC(=O)Nc1nnc(S(=O)(=O)N2CCCc3ccccc32)s1	inactive
O=S(=O)(c1cccc(-c2nnc3n2CCCCC3)c1)N1CCOCC1	inactive
Cn1c(C(=O)NCCN2CCc3ccccc3C2)cc2c(=O)[nH]c3ccccc3c21	13.1 µM (active)
COCCn1c(SCC(=O)Nc2cc(Cl)ccc2OC)nc2c(c1=O)SC(C)C2 (stereo unspecified)	8.28 µM (active)
CCN(CC)CCNC(=O)c1ccc(NC(=O)c2c(F)cccc2Cl)cc1	inactive
CCOc1ccc(-c2nnc(-c3ccco3)o2)cc1	inactive
CC(=O)N(CC(O)CO)c1c(I)c(C(=O)NCC(O)CO)c(I)c(C(=O)NCC(O)CO)c1I (stereo unspecified)	inactive and 15.1 µM (active)

Source: PubChem BioAssay AID504832 (National Center for Advancing Translational Sciences (NCATS), 2011)
